# Measurements taken from PubChem BioAssay AID686978 (National Center for Advancing Translational Sciences (NCATS), 2013).
# In all, about 420,000 compounds went through this assay and about 64,000 (15%) were called active. Roughly 27% stayed inconclusive and do not appear here. Not all results are given here. Unmarked numbers belong to inactive results. The call rests on the fitted dose curve; in most records, active means well fitted inhibition curve with a large enough effect; inconclusive means small, poorly fitted or top-dose-only effect; inactive means flat fitted curve, though single readings scatter.
# Assay: qHTS for Inhibitors of human tyrosyl-DNA phosphodiesterase 1 (TDP1): qHTS in cells in absence of CPT; further: nearly all actives have a fitted effect of over 55% in size
# Settings: DT40 Tdp1-/- hTDP1 cells, no CPT, ATP luminescence, 48 h; activity change, negative = growth inhibition: at 46.2 µM (top of the series)
# Method in brief: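 Readout: luminescence from CellTiter-Glo after 30 min in the dark at RT. Cells: DT40 Tdp1-/- with stable hTDP1, 400/well. Exposure: compounds alone, ≥48 hr, 37 °C.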
# On the % scale 0 is the no-effect control and ±100 the full control effect; potency means the concentration at half of the fitted maximal effect.
Compound,"activity change, negative = growth inhibition [%]",Potency
Nc1nc(SCCOc2ccccc2)n[nH]1,-7.09,–
CCOC(=O)c1ccc(-c2ccc(/C=C(\C#N)C(=O)Nc3ccc(OCC)cc3)o2)cc1,1.66,–
CCN(CC)C(=O)CSc1nc2cc3c(cc2c(=O)n1CCCC(=O)NCc1ccc2c(c1)OCO2)OCO3,–,16.4 µM (active)
COc1ccccc1-c1nn(Cc2ccccc2)cc1C(=O)N1CCN(c2ncccn2)CC1,–,16.4 µM (active)
Cc1[nH]n(-c2ccccc2)c(=O)c1/C=N/NC(=O)c1ccoc1C,–,1.84 µM (active)
Cc1cc(C)c(C2C3=C(Nc4c2c(C)nn4-c2ccccn2)c2ccccc2C3=O)c(C)c1 (stereo unspecified),–,8.2 µM (active)
Cc1cc(C)n2nc(SCC(N)=O)nc2n1,-3.37,–
Cn1c(SCC(=O)Nc2nccs2)nnc1-c1cccnc1,8.51,–
COc1cccc(NC(=S)N(Cc2ccc(C)cc2)Cc2ccccn2)c1,-29.4,–
Cc1ccc(-n2nnnc2CNC(=O)c2ccccc2C)cc1C,-10.6,–
Oc1ccc2c(c1)OCC1c3cc4c(cc3OC21)OCO4 (stereo unspecified),1.62,–
O=C(c1cccc(Br)c1)N1CCN(C2=NS(=O)(=O)c3ccccc32)CC1,-10.2,–
Cc1ccc(NC(=O)CNCc2ccccn2)cc1S(=O)(=O)N(C)C,-3.4,–
CCN(CC)CCN1C(=O)C(=O)/C(=C(/O)c2ccc(OC)c(OC)c2)C1c1ccccn1 (stereo unspecified),-8.13,–
CCC(C)(C)c1ccc(OCC(=O)N(C)C)c(C(C)(C)CC)c1,–,18.4 µM (active)
COC(=O)[C@@H]1C[C@H]2CC[C@H](O)C[C@H]2N1Cc1ccc(N2CCN(C)CC2)cc1,9.08,–
O=C(O)c1ccc2c3c(cccc13)C(=O)N(OS(=O)(=O)c1ccccc1)C2=O,7.65,–
CC(C)C[C@H](NC(=O)[C@@H]1O[C@H]1C(=O)O)C(=O)NCCCCN=C(N)N,7.11,–
CCOC(=O)C1=NN(c2ccc(Cl)cc2)/C(=C/C2=NCCc3cc(OC)c(OC)cc32)S1,-3.61,–
CCOCCCn1c(SCC(=O)Nc2ccc(CC)cc2)nc2ccccc2c1=O,–,13 µM (active)
CCC(C)N(C)C1CCN(C(=S)Nc2ccc(OC)cc2)CC1 (stereo unspecified),-3.26,–
COc1ccc(/C=N/n2c(C)cc(C)cc2=O)cc1,-9.69,–
O=C(Nc1ccc(Cl)cc1)C1Cc2c(-c3ccc4c(c3)OCO4)ccnc2O1 (stereo unspecified),–,20.6 µM (active)
O=C(CSc1nc(C2CC2)nc2ccccc12)Nc1cccc(O)c1,-15.2,–
Cc1cc(C(=O)N/N=C/c2ccc(O)c([N+](=O)[O-])c2)c(C)n1-c1ccc(F)cc1,-14.9,–
Cc1cc(C)c(S(=O)(=O)N2CCC(C(=O)OCc3c(C)noc3C)CC2)c(C)c1,2.1,–

Compound,"activity change, negative = growth inhibition [%]",Potency
CCN(CC)CCCN=C(N)N,2.6,–
O=C(CNC(=O)c1ccco1)NNC(=O)c1ccc(Br)cc1,17.5,–
NNC(=O)c1cccc(COCC(F)(F)C(F)F)c1,0.0307,–
Nc1nnnn1/N=C/c1cccs1,-11.8,–
O=C1COc2ccc(S(=O)(=O)Nc3ccc(OC(F)(F)F)cc3)cc2N1,-26,–
Cc1nn2c(=O)cc(COC(=O)c3cccc(NC(=O)COc4ccccc4Cl)c3)nc2s1,-2.4,–
CCN1C(=O)N[C@@H](c2ccccc2)C(C(=O)OC)=C1C,-14.8,–
COc1ccc(/C=N/NC(=O)c2ccc(Cl)cc2)cc1COC(C)=O,-8.42,–
CSc1ncnc2c1ncn2CCCNCc1ccco1,-3.83,–
COC(=O)[C@@H](NC(=O)Nc1cc(Cl)ccc1C)C(C)C,-2.95,–
CC(C)C(=O)Nc1nnc(Sc2ccc(N(C)C)cc2)s1,-19,–
O=C(Nc1cccc(C(=O)O)c1)/C(=C\c1ccccc1)NC(=O)c1ccc(Br)o1,-20.8,–
Cc1ccc(NC(=O)N2CCC(C(=O)NCc3ccc(F)cc3)CC2)cc1,-21.1,–
Clc1ccccc1-c1cc(COc2ccc3ccccc3c2)no1,-29.6,–
O=C(NCCc1ccccn1)c1nc(Cn2cc([N+](=O)[O-])cn2)no1,3.68,–
O=C(CCNS(=O)(=O)c1ccc(Br)cc1)NCC1CCCO1 (stereo unspecified),-5.69,–
CC1CCN(C(=O)CSc2nnc(-c3ccco3)n2N)CC1,2.17,–
O=S(=O)(NCc1ccco1)c1cnc(Cl)c(Cl)c1,3.34,–
O=C(CSc1ccc(-c2ccco2)nn1)Nc1cccc(F)c1,–,20.6 µM (active)
O=C(Nc1ccncc1)c1ccc(Cl)c([N+](=O)[O-])c1,–,14.6 µM (active)
O=C(COC(=O)/C=C/c1ccc(OC(F)F)cc1)NC1CCCCC1,-11,–
Cc1cccc(OCCCC(=O)Nc2ccc(S(=O)(=O)N3CCCC3)cc2)c1,–,18.4 µM (active)
O=C(Nc1nnc(SCc2ccccc2Cl)s1)c1cccc([N+](=O)[O-])c1,-24.4,–
CCOc1ccccc1N=C1NC(=O)CS1,-4.09,–
Cc1cc(=O)n2nc(N3CCCC(C(=O)N4CCN(C)CC4)C3)sc2n1 (stereo unspecified),-15.7,–
